The panel holds about 79,000 compounds, 15% with a hit somewhere; the sample as a whole holds those more often. A number with no mark means an inactive call. Active and inactive are the calls of the source. Cut-off read from the data, not from the text of the source: active = growth inhibition above about 70%; inactive = the rest.
Key:
[1] = NCI Yeast Anticancer Drug Screen. Data for the rad50 strain (AID 155);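 note: 0% = growth of vehicle-only cultures of the same strain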; settings: S. cerevisiae rad50 strain growth inhibition, stronger effect = higher value
How it was run: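 Relative growth inhibition (compound vs vehicle) was measured in yeast with a defined repair-gene alteration.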

[2] = NCI Yeast Anticancer Drug Screen. Data for the mec2-1 strain (AID 157); settings: S. cerevisiae mec2-1 strain, stronger effect = higher value
How it was run: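 Test agents were screened against the mec2-1 yeast strain, with defined DNA repair or cell cycle alteration. Growth was scored as inhibition against vehicle-only controls.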

[3] = NCI Yeast Anticancer Drug Screen. Data for the sgs1 mgt1 strain (AID 161);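 note: 0% = growth of cultures given vehicle only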; settings: S. cerevisiae sgs1 mgt1 strain, stronger effect = higher value
How it was run: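 Read-out: growth inhibition vs vehicle controls. Cells: mutant yeast strain deficient in DNA damage repair.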

[4] = NCI Yeast Anticancer Drug Screen. Data for the cln2 rad14 strain (AID 165);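 note: 0% = growth equal to vehicle treated cultures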; settings: S. cerevisiae cln2 rad14 strain, stronger effect = higher value
How it was run: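 Growth of compound-exposed yeast (cln2 rad14 genotype) measured and expressed as inhibition relative to vehicle.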

[5] = NCI Yeast Anticancer Drug Screen. Data for the bub3 strain (AID 167); settings: S. cerevisiae bub3 mutant strain, stronger effect = higher value
How it was run: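 Screening used yeast with an engineered genetic alteration affecting cell cycle control. Compound-exposed cultures were compared with vehicle cultures, and reduced growth was taken as inhibition.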

[6] = NCI Yeast Anticancer Drug Screen. Data for the mlh1 rad18 strain (AID 175); settings: S. cerevisiae mlh1 rad18 strain growth inhibition, stronger effect = higher value
How it was run: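 In this whole-cell yeast screen, a strain with altered DNA damage repair is challenged with compound, and its growth is measured against matched vehicle-treated controls.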

[7] = at 5.0 µM (retest, dose inferred, filed as 0.5)
[8] = at 50.0 µM (retest, dose inferred, filed as 5.0)

Row | SMILES | growth inhibition [1, 7] [%] | growth inhibition [1, 8] | growth inhibition ([1]; at 50.0 µM) | growth inhibition [2, 7] [%] | growth inhibition [2, 8] | growth inhibition ([2]; at 50.0 µM) | growth inhibition [3, 7] [%] | growth inhibition [3, 8] | growth inhibition ([3]; at 50.0 µM) | growth inhibition [4, 7] [%] | growth inhibition [4, 8] | growth inhibition ([4]; at 50.0 µM) | growth inhibition [5, 7] | growth inhibition [5, 8] | growth inhibition ([5]; at 50.0 µM) | growth inhibition [6, 7] [%] | growth inhibition [6, 8] | growth inhibition ([6]; at 50.0 µM)
1 | CC(C)C(Br)CC/C(CBr)=C(\Cl)CCl (stereo not given) | 24 | 99% (active) | 87% (active) | 21 | 99% (active) | 85.1% (active) | 13 | 99% (active) | 92.5% (active) | 17 | 98% (active) | 90.2% (active) | 30% | 99% (active) | 92.2% (active) | 17 | 99% (active) | 56.4%
2 | Nc1cccc2cccnc12 | 31 | 72% (active) | 89.3% (active) | 8 | 14% | 27% | 18 | 48% | 78.4% (active) | 4 | 6% | 18.4% | -3% | -4% | 12.6% | 29 | 66% | 91% (active)
3 | CC1=CC(C)C(C)N(CCNC(=O)Nc2ccccc2)c2ccccc21 (stereo not given) | 17 | 51% | 77.2% (active) | 16 | 33% | 80.9% (active) | 14 | 71% (active) | 80.6% (active) | 22 | 80% (active) | 75.5% (active) | -14% | 75% (active) | 84.2% (active) | 14 | 66% | 70.2% (active)
4 | O=[N+]([O-])c1ccc(C2=C[P+](c3ccccc3)(c3ccccc3)C=C(c3ccccc3)O2)cc1 | 29 | 97% (active) | 91% (active) | 21 | 98% (active) | 90.4% (active) | 18 | 99% (active) | 85.2% (active) | 30 | 98% (active) | 86.4% (active) | 45% | 98% (active) | 92.2% (active) | 22 | 97% (active) | 92.2% (active)
5 | CN(C)CC(CN(C)C)C(=O)c1ccc2c(c1)OCO2 | -8 | -30% | 84.7% (active) | -15 | -13% | 87% (active) | -10 | -20% | 92.6% (active) | -6 | -8% | 58.1% | -5% | 25% | 58.6% | 0 | -20% | 93% (active)
6 | COc1ccc(N=Cc2ccccc2O)cc1 | -9 | -57% | 8.1% | 0 | -33% | -8% | -8 | -36% | 2.65% | -4 | -24% | 40.9% | -27% | -118% | -5.25% | -7 | -45% | -26.1%
7 | COc1ccc2c(c1)[n+]([O-])c(-c1ccc(C)cc1)c(N)[n+]2[O-] | 17 | 98% (active) | 99.4% (active) | 22 | 99% (active) | 99.5% (active) | 38 | 100% (active) | 99.3% (active) | 34 | 96% (active) | 98.8% (active) | 75% (active) | 99% (active) | 99.4% (active) | 63 | 98% (active) | 99.2% (active)
8 | CC1=C(C(=O)OCCO[N+](=O)[O-])C(c2cccc([N+](=O)[O-])c2)C(C(=O)OC(C)C)=C(C)N1 (stereo not given) | 13 | 91% (active) | 79.2% (active) | 10 | 92% (active) | 83% (active) | -22 | 91% (active) | 87.5% (active) | -3 | 87% (active) | 81.5% (active) | -3% | 88% (active) | 85.3% (active) | 12 | 95% (active) | 71% (active)
9 | O=C(O)/C=C1\c2ccccc2CCC1c1ccc2ccccc2c1 (stereo not given) | 64 | 93% (active) | 99.7% (active) | 27 | 85% (active) | 99.7% (active) | 43 | 91% (active) | 99.8% (active) | 41 | 82% (active) | 99.3% (active) | 47% | 85% (active) | 99.8% (active) | 54 | 93% (active) | 99.5% (active)
10 | COc1ccc2c(c1)C(Br)CCC(Br)C2=O (stereo not given) | -20 | 2% | 47.6% | -48 | -18% | 56.2% | -17 | 26% | 80.3% (active) | 13 | 39% | 33.5% | -36% | 51% | 88.7% (active) | -20 | 34% | 91.8% (active)

— PubChem BioAssay (NCI)
